Results taken from the antibiotic and cytotoxicity screens of Wong et al. (2023).
About 500 (1.3%) of roughly 39,000 compounds were called active. The full list was thinned out, with actives kept by preference.

These compounds were tested on S. aureus RN4220 (assay: growth inhibition call (relative growth <= 0.2)). Details: 50 µM.
C[C@H](CO)N1C[C@H](C)[C@H](CN(C)Cc2ccc(C(=O)Nc3ccccc3N)cc2)Oc2c(NC(=O)Nc3cccc4ccccc34)cccc2C1=O was tested, and the growth inhibition call was “inactive”.
With COc1ccc(CN(C)C[C@H]2Oc3ccc(NC(=O)Cn4cnnn4)cc3C(=O)N([C@@H](C)CO)C[C@H]2C)cc1 the growth inhibition call was “inactive”.
With C[C@@H]1CN([C@@H](C)CO)C(=O)Cc2cc(NC(=O)Nc3ccc(F)cc3)ccc2O[C@@H]1CN(C)Cc1ccc(C(=O)Nc2ccccc2N)cc1 the growth inhibition call was “inactive”.
With O=C(C[C@H]1CC[C@@H]2[C@H](COC[C@@H](O)CN2C(=O)Nc2ccc(Cl)c(Cl)c2)O1)NCc1ccc(Cl)c(Cl)c1 the growth inhibition call was “inactive”.
For Cc1noc(C)c1S(=O)(=O)Nc1ccc2c(c1)C(=O)N([C@@H](C)CO)C[C@H](C)[C@@H](CN(C)S(=O)(=O)c1ccc(Cl)cc1)O2, the growth inhibition call was “inactive”.
In the case of COc1ccc(NC(=O)Nc2cccc3c2O[C@@H](CN(C)C(=O)Nc2ccc(C(F)(F)F)cc2)[C@@H](C)CN([C@@H](C)CO)C3=O)cc1, the growth inhibition call is reported as “inactive”.
In the case of C[C@@H]1CN([C@@H](C)CO)C(=O)c2cc(C#Cc3ccncc3)cnc2O[C@H]1CN(C)S(=O)(=O)c1ccccc1F, the growth inhibition call is reported as “inactive”.
With CCS(=O)(=O)N1CC[C@]2(CC1)CN([C@H](CO)c1c2c2ccc(cc2n1C)OC)C(=O)CN1CCOCC1 the growth inhibition call was “inactive”.
With C[C@@H]1CN([C@H](C)CO)C(=O)CCCn2nncc2CO[C@H]1CN(C)C(=O)Nc1ccnc(N2CCOCC2)c1 the growth inhibition call was “inactive”.
In the case of C[C@H]1CCCCO[C@H](CN(C)S(=O)(=O)c2ccc(F)cc2)[C@@H](C)CN([C@@H](C)CO)C(=O)c2cc(NS(C)(=O)=O)ccc2O1, the growth inhibition call is reported as “inactive”.
Cc1ccc(S(=O)(=O)N(C)C[C@H]2Oc3ccc(NC(=O)NC(C)C)cc3CC(=O)N([C@H](C)CO)C[C@H]2C)cc1 was tested, and the growth inhibition call was “inactive”.
C[C@@H]1CN([C@@H](C)CO)C(=O)CCCn2nncc2CO[C@@H]1CN(C)S(=O)(=O)c1ccccc1C#N was tested, and the growth inhibition call was “inactive”.
With C[C@H]1CN([C@@H](C)CO)C(=O)Cc2cc(NC(=O)Nc3ccc(F)cc3)ccc2O[C@H]1CN(C)S(=O)(=O)c1cn(C)cn1 the growth inhibition call was “inactive”.
In the case of O=c1cc(CN2CC[C@H](N3CCOCC3)[C@H](CCCO)C2)nc2c(O)cccn12, the growth inhibition call is reported as “inactive”.
With Cc1ccc(S(=O)(=O)N2C[C@@H](O)COC[C@H]3O[C@@H](CC(=O)NCCN4CCCCC4)CC[C@@H]32)cc1 the growth inhibition call was “inactive”.
O=C(C[C@H]1CC[C@@H]2[C@H](COC[C@@H](O)CN2C(=O)Nc2ccc(Cl)cc2)O1)NC1Cc2ccccc2C1 was tested, and the growth inhibition call was “inactive”.
With CN(C)c1cc(NC(=O)CNC(C)(C)C)c(O)c2c1C[C@H]1C[C@H]3[C@H](N(C)C)C(=O)C(C(N)=O)=C(O)[C@@]3(O)C(=O)[C@H]1C2=O the growth inhibition call was “inactive”.
In the case of CC(C)(Sc1ccc(CCN(CCCCC2CCCCC2)C(=O)NC2CCCCC2)cc1)C(=O)O, the growth inhibition call is reported as “active”.
With C[C@H](CO)N1C[C@H](C)[C@H](CN(C)S(=O)(=O)c2ccc3ccccc3c2)OCc2cnnn2CCCC1=O the growth inhibition call was “inactive”.
For CC(C)NC(=O)Nc1ccc2c(c1)C(=O)N([C@@H](C)CO)C[C@H](C)[C@@H](CN(C)Cc1ccccc1)OCCCC[C@H](C)O2, the growth inhibition call was “inactive”.
For C[C@H]1CCCCO[C@H](CN(C)CC2CCCCC2)[C@@H](C)CN([C@@H](C)CO)C(=O)c2cc(NC(=O)CCC(F)(F)F)ccc2O1, the growth inhibition call was “inactive”.
In the case of C[C@@H]1CN([C@H](C)CO)C(=O)Cc2cc(NC(=O)C3CCCCC3)ccc2O[C@@H]1CN(C)Cc1ccc(C(F)(F)F)cc1, the growth inhibition call is reported as “inactive”.
CCC=C(C(=O)NC1C(=O)N2C(C(=O)OCOC(=O)C(C)(C)C)=C(COC(N)=O)CSC12)c1csc(N)n1.Cl (stereo not drawn) was tested, and the growth inhibition call was “inactive”.
For CO/N=C(\C(=O)N[C@@H]1C(=O)N2C(C(=O)O)=C(C[N+]3(C)CCCC3)CS[C@H]12)c1csc(N)n1, the growth inhibition call was “active”.
In the case of Cc1noc(C)c1NC(=O)Nc1ccc2c(c1)CC(=O)N([C@H](C)CO)C[C@H](C)[C@H](CN(C)Cc1ccc(Cl)c(Cl)c1)O2, the growth inhibition call is reported as “inactive”.
With C#CCn1c(=O)c2c(OC)ccnc2n(C)c1=O the growth inhibition call was “inactive”.
With CN(C)CCOC(=O)COc1ccc(Cl)cc1.Cl the growth inhibition call was “inactive”.
For C[C@H](CO)N1C[C@H](C)[C@H](CN(C)S(=O)(=O)c2cn(C)cn2)Oc2ccc(NC(=O)NC3CCCCC3)cc2C1=O, the growth inhibition call was “inactive”.
With Cc1noc(C)c1NC(=O)Nc1cccc2c1O[C@@H](CN(C)C(=O)Nc1ccc(C(F)(F)F)cc1)[C@@H](C)CN([C@H](C)CO)C2=O the growth inhibition call was “inactive”.
In the case of CO[C@@H](CN(C)C(=O)C1CCOCC1)[C@H](C)CN(C(=O)Nc1ccc(C(F)(F)F)cc1)[C@@H](C)CO, the growth inhibition call is reported as “active”.
C[N+]1(C)C[C@H](O)[C@H](C(=O)O)C1 was tested, and the growth inhibition call was “inactive”.
In the case of O=C(NC1CCN(CCCCC2(C(=O)NCC(F)(F)F)c3ccccc3-c3ccccc32)CC1)c1ccccc1-c1ccc(C(F)(F)F)cc1, the growth inhibition call is reported as “active”.
With COCC(=O)N1CC[C@]2(CC1)CN([C@H](CO)c1c2c2ccc(cc2n1C)OC)C(=O)Cc1ccccc1 the growth inhibition call was “inactive”.
For COc1ccc(Cc2cnc(N)nc2N)cc1OC, the growth inhibition call was “active”.
With COCC(=O)Nc1ccc2c(c1)C(=O)N(C)C[C@@H](OC)[C@H](C)CN(Cc1ccccc1OC)[C@@H](C)CO2 the growth inhibition call was “inactive”.
C[C@H](CO)N1C[C@H](C)[C@@H](CN(C)Cc2ccccc2)Oc2ccc(NC(=O)Nc3ccc(C(F)(F)F)cc3)cc2C1=O was tested, and the growth inhibition call was “inactive”.
In the case of C[C@H]1CN([C@@H](C)CO)C(=O)Cc2cc(NC(=O)Nc3cccc4ccccc34)ccc2O[C@H]1CN(C)Cc1ccc(Oc2ccccc2)cc1, the growth inhibition call is reported as “inactive”.
For C[C@H]1CN([C@@H](C)CO)C(=O)c2cc(NC(=O)Nc3cccc4ccccc34)ccc2O[C@@H]1CN(C)Cc1ccc(-c2ccccc2)cc1, the growth inhibition call was “inactive”.
CN1C(=O)c2cc(NC(=O)Nc3ccccc3F)ccc2OC[C@H]2O[C@@H](CC(=O)NCc3ccc(-c4ccccc4)cc3)CC[C@H]21 was tested, and the growth inhibition call was “inactive”.
In the case of Cc1cc2nc(C(=O)NC[C@H]3CCCS(=O)(=O)C3)cc(-c3ccccc3Cl)c2c(C)c1-c1ccncc1, the growth inhibition call is reported as “inactive”.
In the case of Cc1ccccc1C(OCCN(C)C)c1ccccc1.O=C(O)CC(O)(CC(=O)O)C(=O)O (stereo not drawn), the growth inhibition call is reported as “inactive”.
Nc1nnc(-c2ccc([N+](=O)[O-])o2)o1 was tested, and the growth inhibition call was “active”.
For C[C@H](CO)N1C[C@H](C)[C@H](CN(C)C(=O)Cc2ccccc2)OCCCC[C@H](C)Oc2ccc(NS(=O)(=O)c3ccc(F)cc3)cc2C1=O, the growth inhibition call was “inactive”.
Cc1ccc(S(=O)(=O)Nc2cccc3c2O[C@H](CN(C)S(=O)(=O)c2cn(C)cn2)[C@@H](C)CN([C@H](C)CO)C3=O)cc1 was tested, and the growth inhibition call was “inactive”.
For Cc1cc(C(=O)Nc2cccc3c2O[C@@H](CN(C)Cc2ccncc2)[C@@H](C)CN([C@@H](C)CO)C3=O)n(C)n1, the growth inhibition call was “inactive”.
For C[C@H](CO)N1C[C@H](C)[C@H](CN(C)Cc2ccc(-c3ccccc3)cc2)Oc2c(NC(=O)C3CC3)cccc2C1=O, the growth inhibition call was “inactive”.
For Cc1noc(C)c1NC(=O)N(C)C[C@@H]1Oc2c(NC(=O)c3ccncc3)cccc2C(=O)N([C@@H](C)CO)C[C@H]1C, the growth inhibition call was “inactive”.
In the case of NC(=O)c1cc[n+](CC2=C(C(=O)[O-])N3C(=O)C(NC(=O)C(c4ccccc4)S(=O)(=O)[O-])C3SC2)cc1.[Na+] (stereo not drawn), the growth inhibition call is reported as “inactive”.
In the case of CC(C)(C)Cc1ccc(OCCCC(=O)O)c(CC(C)(C)C)c1, the growth inhibition call is reported as “active”.
CO[C@@H]1CN(C)C(=O)c2ccc(NC(=O)C3CCCC3)cc2OC[C@@H](C)N(C(=O)Nc2ccc(C(F)(F)F)cc2)C[C@H]1C was tested, and the growth inhibition call was “inactive”.
In the case of CC(C)NC(=O)[C@@H](C)n1ncn2cccc2c1=O, the growth inhibition call is reported as “inactive”.
For COCC(=O)N1C[C@]2(C1)CN([C@@H](CO)c1[nH]c3cc(ccc3c12)OC)S(=O)(=O)C, the growth inhibition call was “inactive”.
For CO[C@@H]1CN(C)C(=O)c2ccc(NS(=O)(=O)c3ccccc3)cc2OC[C@@H](C)N(C(=O)NC(C)C)C[C@H]1C, the growth inhibition call was “inactive”.
CC(C)(O/N=C(\C(=O)N[C@@H]1C(=O)N2C(C(=O)O)=C(C[n+]3ccccc3)CS[C@H]12)c1csc(N)n1)C(=O)O was tested, and the growth inhibition call was “inactive”.
In the case of C[C@@H]1CCCCO[C@@H](CN(C)S(=O)(=O)c2ccc(Cl)cc2)[C@@H](C)CN([C@H](C)CO)C(=O)c2cc(NC(=O)Nc3ccc(C(F)(F)F)cc3)ccc2O1, the growth inhibition call is reported as “inactive”.
In the case of C[C@H]1CN([C@@H](C)CO)S(=O)(=O)c2ccc(C#Cc3cccnc3)cc2O[C@H]1CN(C)C(=O)CN(C)C, the growth inhibition call is reported as “inactive”.
For Cn1sc(=O)n(Cc2ccccc2)c1=O, the growth inhibition call was “active”.
In the case of COc1ccc(NC(=O)N(C)C[C@H]2Oc3c(NC(=O)c4cc(C)nn4C)cccc3C(=O)N([C@H](C)CO)C[C@H]2C)cc1, the growth inhibition call is reported as “inactive”.
For CC(=O)Oc1cc(-c2coc3cc(OC(C)=O)c(OC(C)=O)c(OC(C)=O)c3c2=O)cc(OC(C)=O)c1OC(C)=O, the growth inhibition call was “inactive”.
In the case of CC(C)c1onc(-c2c(Cl)cccc2Cl)c1COc1ccc(/C=C/c2cccc(C(=O)O)c2)c(Cl)c1, the growth inhibition call is reported as “active”.
In the case of Brc1ccc(CSc2c[nH]c3ccccc23)cc1, the growth inhibition call is reported as “active”.
For C[C@@H]1CCCCO[C@@H](CN(C)Cc2ccncc2)[C@@H](C)CN([C@@H](C)CO)C(=O)c2cc(NC(=O)Nc3ccc4c(c3)OCO4)ccc2O1, the growth inhibition call was “inactive”.
